Data on 15 compounds can be found in PubChem BioAssay (NCI).

This is part of a sample that, as a whole, favours compounds with a hit. Of some 83,000 tested, about 20% had one in any assay.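 Note: values are percent growth. 100 is the growth of untreated cells, values between 100 and 0 indicate rising inhibition; between -100 and 0 indicates cell death.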 Values without a mark were called inactive. Calls of active or inactive are those of the source. Rule for the calls: active = growth percent below 10; inactive = the rest.

Holding throughout (test): NCI-60 one-dose screen, 48 h (100 = growth as untreated, 0 = no growth, -100 = all killed)
Common to all, as to settings: 10 µM unless noted

Test [1] relates to DU-145 prostate.
For test [2], the system named is K-562 leukemia.
Test [3] concerns MALME-3M melanoma.
The test system of test [4] is MDA-MB-231 breast.
For test [5], the system named is RXF 393 renal.
The subject of test [6] is SF-268 CNS.
For test [7], the system named is SF-295 CNS.
Test [8] deals with SF-539 CNS.
Test [9] concerns UACC-257 melanoma.
The subject of test [10] is M14 melanoma.
Test [11] concerns HCT-15 colon.
Test [12] deals with HT29 colon.
For test [13], the system named is SNB-19 CNS.
Test [14] has as its system U251 CNS.
Test [15] has as its system PC-3 prostate.
The subject of test [16] is SK-MEL-5 melanoma.
Test [17] has as its system UACC-62 melanoma.
For test [18], the system named is LOX IMVI melanoma.
Test [19] has as its system SK-MEL-28 melanoma.

As to `O=C(N/N=C1\c2ccccc2-c2cccc(C(=O)O)c21)c1ccc(O)cc1`, the growth in test [1] was 101%; in test [2], 105%; in [3] it was 88.2%; in test [4], 92.2%; in test [5], 97.6%; in [6], 96.6%. Moreover, the growth in test [7] is 102%; in test [8], 97.7%; in test [9] it was 99.5%; in test [10] it was 98%; in test [11] it was 107%; in test [12], 98.3%. In addition, the growth was 96.3% in test [13]; 101% in test [14]; 92.1% in [15]; 99.1% in [16]; 93.8% in [17]; 98.9% in test [18]. The growth in [19] is 102%.

`[2H]C1([2H])CCN(C(=O)C2CC2)c2cc(NS(=O)(=O)c3ccc(-c4cccc(C(N)=O)c4)cc3)ccc21`: the growth in [1] is 72%; in test [2], 20.7%; in [3], 39.6%; in test [4] it was 42.3%; in test [5] it was 48.4%; in test [6] it was 51.9%. The growth was 19.8% in [7]; 23.4% in test [8]; 47.7% in test [9]; 86.4% in test [10]; 90.7% in test [11]; 13.6% in test [12]. For the same compound, the growth is 41.2% in test [13]; 29.8% in test [14]; 34.2% in test [15]; 15.4% in test [16]; 21.4% in test [17]; 39.2% in [18]. The growth in test [19] is 43.9%.

For `Cc1ccc(-c2cc(-c3ccc(C)cc3)nc(NCCNc3ccnc4cc(Cl)ccc34)n2)cc1`, the growth in test [1] is -26.4% (active); in test [2] it was -14.4% (active); in [3], -81.4% (active); in test [4], -89.1% (active); in test [5] it was -70.4% (active); in [6], -21.9% (active). The growth in test [7] was -76.3% (active); in test [8], -80.6% (active); in test [9], -60.9% (active); in test [10], -88.8% (active); in test [11] it was -84.9% (active); in [12], -36% (active). For the same compound, the growth in test [13] is 16.8%; in test [14], -84.4% (active); in test [15] it was -22.8% (active); in test [16], -93.1% (active); in test [17], -79.9% (active); in test [18], -92.3% (active). In addition, the growth in [19] is -83.6% (active).

On to `CCCCCC1CCCCN1C(=O)OCCCC` (stereo not drawn), for which the growth is 118% in test [1]; 109% in test [2]; 88.9% in test [3]; 77.5% in [4]; 96.9% in [5]; 99.1% in test [6]. Also, the growth was 89.3% in test [7]; 92% in [8]; -7.74% (active) in test [9]; 105% in [10]; 101% in [11]; 103% in [12]. Further, the growth in [13] was 105%; in test [14] it was 104%; in [15], 111%; in [16] it was 99.4%; in test [17] it was 76.4%; in test [18], 94.7%. Also, the growth in [19] is 116%.

Turning to `CCCc1cc2cc(-n3nc(C)c4c3CC(C)(C)CC4=O)cc(NC3CCSCC3)c2c(=O)[nH]1`, the growth in [1] was 42.9%; in [2] it was 19%; in test [3] it was 64.6%; in test [4], 55.6%; in test [5], 33.7%; in test [6] it was 81.2%. In addition, the growth was 62.2% in test [7]; 75.4% in test [8]; 84.6% in test [9]; 56.6% in [10]; 41.4% in test [11]; 9.23% (active) in test [12]. Besides, the growth in test [13] was 72%; in test [14], 72.3%; in test [15], 55.2%; in test [16] it was 70.4%; in test [17], 53.2%; in test [18], 54.8%. In test [19], the growth is 68.6%.

Regarding `CCOC(=O)c1nn(C2CCCCO2)c2ccc(NC(=O)Cn3nnc4ccccc43)cc12` (stereo not drawn), the growth was 104% in test [1]; 91.3% in test [2]; 105% in test [3]; 96.4% in test [4]; 125% in test [5]; 101% in [6]. Besides, the growth in test [7] was 99.3%; in test [8], 100%; in test [9] it was 100%; in test [10], 102%; in test [11] it was 95.9%; in test [12], 115%. The growth was 86.5% in [13]; 96.4% in test [14]; 110% in test [15]; 99.1% in test [16]; 99.9% in [17]; 96.5% in test [18]. Moreover, the growth in test [19] is 106%.

As for `COc1ccc2nc3c(cc2c1)C(=O)CC(c1ccccc1)C3` (stereo not drawn), the growth was 1.12% (active) in test [1]; 13.2% in test [2]; 47.7% in test [3]; 54.6% in test [4]; -2.76% (active) in [5]; 53.9% in test [6]. The growth was 31% in [7]; 7.92% (active) in test [8]; 82.9% in test [9]; 9.28% (active) in test [10]; 24.8% in test [11]; 9.97% (active) in test [12]. In addition, the growth in test [13] is 34.3%; in [14] it was 45%; in [15], 28.8%; in test [16], 30.2%; in test [17] it was 36.9%; in [18] it was 36.1%. The growth in [19] is 54.6%.

For the compound `O=C(Nc1ccccc1)Nc1ccc(C(=O)/C=C/c2ccc(N3CCCC3)cc2)cc1`, the growth was 94.7% in test [1]; 77.2% in test [2]; 79.1% in [3]; 56.8% in test [4]; 58.8% in test [5]; 57.6% in test [6]. The growth is 73.4% in test [7]; 78.7% in test [8]; 51.4% in test [9]; 101% in [10]; 56.8% in test [11]; 69.5% in test [12]. Further, the growth was 66% in test [14]; 45% in test [16]; 42.2% in test [17]; 85.6% in [18]; 51.1% in test [19].

As to `c1ccc(-c2n[nH]c(-c3ccccn3)n2)nc1`, the growth in test [1] is 133%; in test [2], 104%; in [3], 107%; in [4] it was 116%; in test [5], 95.7%; in [6] it was 140%. Also, the growth was 98.1% in [7]; 106% in test [8]; 106% in test [9]; 111% in [10]; 96.4% in test [11]; 108% in test [12]. Moreover, the growth in test [13] was 99.5%; in test [14], 110%; in test [15], 94.4%; in test [16] it was 102%; in [17], 104%; in test [18], 115%. Also, the growth in test [19] was 149%.

As to `Cc1ccc(-c2cc(-c3ccc(C)cc3)nc(N3CCN(CCNc4ccnc5cc(Cl)ccc45)CC3)n2)cc1`, the growth in test [1] is 21.5%; in [2], 27.7%; in [3], -45.9% (active); in [4] it was 18.6%; in [5], -14.5% (active); in test [6], 28.2%. Further, the growth is 94.9% in [7]; 7.85% (active) in test [8]; 40.8% in test [9]; -2.46% (active) in test [10]; 42.1% in test [11]; 11.9% in [12]. In addition, the growth was 38.7% in [13]; 35.7% in test [14]; 44.6% in test [15]; 38.5% in test [16]; 12.2% in test [17]; 6.97% (active) in test [18]. For the same compound, the growth in [19] is 14.6%.

As for `O=C1Nc2ccccc2/C1=C/C(=O)c1ccc(N2CCOCC2)cc1`, the growth in test [1] was 74%; in [2], 75%; in [3] it was 75.9%; in test [4] it was 88.4%; in test [5], 92.2%; in test [6], 86.5%. Besides, the growth in [7] was 99.1%; in test [8], 90.8%; in test [9], 95.7%; in [10], 99.7%; in test [11], 93%; in test [12], 83.4%. Moreover, the growth in [13] was 93.9%; in [14] it was 81.9%; in [15] it was 84.6%; in test [16], 101%; in [17], 83.2%; in test [18], 88.9%. Further, the growth in test [19] is 107%.

Take `Cn1cc(-c2noc(-c3cn(C)c4ncc(Br)cc34)n2)c2cc(Cl)ccc21`: the growth in test [1] is 87%; in test [2] it was 66.3%; in test [3], 35.4%; in test [4], 57.2%; in [5] it was 105%; in test [6], 59.1%. In addition, the growth in test [7] was 63%; in test [8], 48.9%; in [9], 99.2%; in test [10] it was 82.4%; in [11], 87.6%; in [12], 67.3%. The growth in [13] is 63%; in test [14], 97.5%; in test [15], 80.3%; in test [16], 83.9%; in [17], 78.5%; in [18], 65.4%. In addition, the growth in [19] is 86.8%.

For the compound `COc1cc(OC)cc(C(=O)Nc2cc(-c3cccnc3)nc(NCCCN3CCOCC3)n2)c1`, the growth in [1] was 104%; in test [2], 74.1%; in [3] it was 110%; in test [4], 79.6%; in [5], 93.9%; in [6] it was 94.1%. The growth in test [7] was 101%; in test [8], 91.1%; in [9], 88.6%; in test [10] it was 104%; in test [11], 90.6%; in test [12], 85.2%. Moreover, the growth in test [13] was 98.7%; in [14], 90.6%; in test [15], 85.4%; in test [16], 68.3%; in test [17] it was 97.6%; in test [18], 88.1%. In addition, in test [19], the growth was 101%.

As to `C=C(C)[C@@H]1CC[C@]2(C(=O)O)CC[C@]3(C)[C@H](CC[C@@H]4[C@@]5(C)C/C(=C/c6ccco6)C(=O)C(C)(C)[C@@H]5CC[C@]43C)[C@@H]12`, the growth in [1] was -35% [100 µM] (active); in test [2], 8.08% [100 µM] (active); in [3], -82.3% [100 µM] (active); in test [4], -60.8% [100 µM] (active); in [5], -98.2% [100 µM] (active); in [6], -41.5% [100 µM] (active). In addition, the growth in test [7] was -82.8% [100 µM] (active); in test [8] it was -77.8% [100 µM] (active); in [9] it was -64.1% [100 µM] (active); in test [10], -62.6% [100 µM] (active); in [11], -65.6% [100 µM] (active); in test [12] it was -56.2% [100 µM] (active). For the same compound, the growth was -51.5% [100 µM] (active) in [13]; -58.6% [100 µM] (active) in test [14]; -49.3% [100 µM] (active) in test [15]; -73.5% [100 µM] (active) in [16]; -97.6% [100 µM] (active) in [17]; -60.6% [100 µM] (active) in test [18]. Besides, the growth in [19] was -64.7% [100 µM] (active).

`CC1=CC[C@@H]2C(C)(C)C(=O)CC[C@@]2(C)[C@@H]1COc1ccc2ccc(=O)oc2c1`: the growth in [1] was 88.3%; in test [2], 60.1%; in test [3], 78%; in test [4], 89.4%; in test [5], 68.6%; in test [6], 86.4%. For the same compound, the growth in test [7] was 69%; in [8], 87.5%; in test [9], 91.4%; in [10], 89%; in [11], 78.6%; in test [12], 78.5%. The growth in [13] is 81%; in [14] it was 87.5%; in test [15] it was 58.4%; in test [16], 26.1%; in test [17] it was 41.9%; in test [18] it was 87.9%. In [19], the growth was 87.7%.
